Experimental data from the supplement of paper PMC13380429.

Test system: Vero E6 infected with SARS-CoV-2
Test: inhibition of SARS-CoV-2 cytopathic effect; higher = more antiviral protection, active = above 15
Details: 833.33 nM; 48 h

| SMILES | inhibition of SARS-CoV-2 cytopathic effect |
| --- | --- |
| Oc1ccc2c3c1O[C@H]1[C@@H](O)CC[C@@]4(O)[C@@H](C2)N(CC2CCC2)CC[C@]314 [nalbuphine] | 0.68% (inactive) |
| O=C(O)[C@H](O)c1ccccc1 [mandelic-acid] | 2.65% (inactive) |
| CSc1ccccc1OCC(O)CNC(C)C (centres undefined) [tiprenolol] | 0.37% (inactive) |
| Nc1n[n+]([O-])c2ccccc2[n+]1[O-] [tirapazamine] | 0.37% (inactive) |
| Cc1cccc(NC(=O)CN2CCC(c3ccccn3)CC2)c1 | 0% (inactive) |
| CC[N+](CC)(CC)CCC(O)(c1ccccc1)C1CCCCC1 (centres undefined) [tridihexethyl] | -1.37% (inactive) |
| C=CC(=O)Nc1ccc2ncnc(Nc3ccc(OCc4cccc(F)c4)c(Cl)c3)c2c1 | -0.61% (inactive) |
| CC(=O)N(C)c1cc(-c2ccnc3c(C(=O)c4cccs4)cnn23)ccc1F [lorediplon] | 1.05% (inactive) |
| CO/N=C(\C(=O)N[C@@H]1C(=O)N2C(C(=O)OCOC(=O)C(C)(C)C)=C(/C=C\c3scnc3C)CS[C@H]12)c1csc(N)n1 [cefditoren-pivoxil] | -1.49% (inactive) |
| O=C(CC12CC3CC(CC(C3)C1)C2)Nc1cccc2nc(NCCNCCO)ccc12 | 4.43% (inactive) |
| Nc1[nH]cnc2ncnc1-2 [adenine] | 6.45% (inactive) |
| COc1ccc2cccc(N3CCN(CCNC(=O)c4ccc(F)cc4)CC3)c2c1 | 0.7% (inactive) |
| CC(C)(C)NC[C@H](O)c1ccc(O)cc1Cl [meluadrine] | -2.53% (inactive) |
| CCOc1ccc2nc3cc(N)ccc3c(N)c2c1 [ethacridine-lactate-monohydrate] | -1.28% (inactive) |
| COC(=O)CCc1ccc(OCC(O)CNC(C)C)cc1 (centres undefined) [esmolol] | 0.07% (inactive) |
| Cc1c(NC(=O)c2cc3c(s2)CCCC3)cccc1-c1cn(C)c(=O)c(Nc2ccc(C3C(=O)N(C)CCN3C)cc2)n1 (stereo in doubt) | 3.72% (inactive) |
| C[C@@H]1CN(Cc2ccc(F)cc2)[C@@H](C)CN1C(=O)c1cc2c(C(=O)C(=O)N(C)C)cn(C)c2cc1Cl [talmapimod] | -0.03% (inactive) |
| Cc1cc2sc(NC(=O)Cc3ccccc3)nc2cc1Cl | 0.81% (inactive) |
| NC(=O)[C@@H](CC1CC1)[C@@H](CCC(F)(F)F)C(=O)N[C@H]1N=C(c2ccccc2)c2cccc(F)c2NC1=O | -3.05% (inactive) |
| CS(=O)(=O)Oc1ccc2c(NC(N)=O)c(C(=O)c3ccc(Cl)cc3Cl)oc2c1 [lirimilast] | -12.5% (inactive) |

| SMILES | inhibition of SARS-CoV-2 cytopathic effect |
| --- | --- |
| NC(=O)c1cccc(N)c1 [3-amino-benzamide] | -1.13% (inactive) |
| Fc1ccc(C(c2ccc(F)cc2)N2CCN(C/C=C/c3ccccc3)CC2)cc1 [flunarizine] | -2.17% (inactive) |
| CC(C)NCC(O)COc1cccc2[nH]ccc12 (centres undefined) [pindolol] | -0.725% (inactive) |
| CN1C/C=C/CCOc2cccc(c2)-c2ccnc(n2)Nc2cccc(c2)C1 | -10.7% (inactive) |
| CCC[C@H](N[C@@H](C)C(=O)N1[C@H](C(=O)O)C[C@@H]2CCCC[C@@H]21)C(=O)OCC [perindopril] | 0.99% (inactive) |
| O=C1[C@H]2CCCC[C@H]2C(=O)N1CCCCN1CCN(c2nsc3ccccc23)CC1 [perospirone] | 3.58% (inactive) |
| Nc1nc(=O)c2c([nH]1)NCC(CNc1ccc(C(=O)N[C@@H](CCC(=O)O)C(=O)O)cc1)N2C=O (some centres undefined) [leucovorin] | 1.42% (inactive) |
| N[C@H](CO)C(=O)O [D-serine] | -1.45% (inactive) |
| CC(C)[C@H](N)C(=O)OCCOCn1cnc2c(=O)nc(N)[nH]c21 [valaciclovir] | 0.1% (inactive) |
| NCC1OC(C23CC4CC(CC(C4)C2)C3)Cc2c1ccc(O)c2O (centres undefined) | 1.57% (inactive) |
| C#CCN(C)[C@H](C)Cc1ccccc1 [selegiline] | 0.09% (inactive) |
| O=C(Nc1nc(-c2cc(Cl)cs2)c(N2CCN(C3CCCCC3)CC2)s1)c1cnc(N2CCC(C(=O)O)CC2)c(Cl)c1 [avatrombopag] | -3.82% (inactive) |
| CC(=C(CCO)SSCC1CCCO1)N(C=O)Cc1cnc(C)nc1N (stereo in doubt) [fursultiamine] | -1.75% (inactive) |
| O=c1[nH]c2ccccc2n1C1CCN(CCOc2ccccc2)CC1 [oxiperomide] | -0.51% (inactive) |
| Cc1coc2c1C(=O)C(=O)c1c-2ccc2c1CCCC2(C)C [tanshinone-IIA] | -7.33% (inactive) |
| CNC(=O)Oc1cccc2ccccc12 [carbaril] | 1.22% (inactive) |
| CC(=O)NO [acetohydroxamic-acid] | 2.55% (inactive) |
| COc1cc(OC)c(C(=O)CCCCN2CCC3(CC2)NC(=O)NC3=O)cc1NS(=O)(=O)c1ccc(C(F)(F)F)cc1 | 0.81% (inactive) |
| Nc1nc(O)c2nc(Br)n([C@@H]3O[C@@H]4COP(=O)(O)O[C@H]4[C@H]3O)c2n1 [8-bromo-cGMP] | 1.94% (inactive) |
